# Screens as filed in PubChem BioAssay.
# GPR151 ag = activators of human GPR151, primary screen, cell-based, PathHunter beta-arrestin, luminescence | G-protein coupled receptor 151 (Homo sapiens), Q8TDV0 | PathHunter beta-arrestin GPR151 cells | activation, % at 11.2 µM | 650,000 compounds, 1% hits; in the data active means activation above about 4.9%;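 further: 0% = median of compound wells and 100% = cells with positive control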
# MITF primary = MITF inhibitors, primary screen, biochemical, AlphaScreen, human; AlphaScreen MITF homodimerization, bead proximity signal; inhibition, % at 2.6 µM; 650,000 compounds, 0.91% hits; AID 1259374, 2018; in the data active means inhibition above about 50%;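 further: 0% = vehicle wells with protein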
# Target sequence (O75030 whole entry, looked up): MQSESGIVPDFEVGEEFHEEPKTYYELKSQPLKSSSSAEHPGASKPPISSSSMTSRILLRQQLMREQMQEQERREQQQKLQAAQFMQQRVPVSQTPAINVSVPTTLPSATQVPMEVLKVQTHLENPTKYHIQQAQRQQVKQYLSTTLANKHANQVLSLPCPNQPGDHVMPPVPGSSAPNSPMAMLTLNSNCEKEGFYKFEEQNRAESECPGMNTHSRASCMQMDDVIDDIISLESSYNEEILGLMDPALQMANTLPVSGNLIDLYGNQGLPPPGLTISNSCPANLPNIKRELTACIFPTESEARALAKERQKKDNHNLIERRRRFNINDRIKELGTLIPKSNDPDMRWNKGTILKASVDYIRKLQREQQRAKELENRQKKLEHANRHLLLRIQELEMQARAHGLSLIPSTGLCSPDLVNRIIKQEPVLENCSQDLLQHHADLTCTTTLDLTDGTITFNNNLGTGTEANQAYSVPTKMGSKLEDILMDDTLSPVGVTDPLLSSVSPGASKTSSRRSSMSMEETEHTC
# FBW7 activator = FBW7 E3 ligase activators, primary screen, biochemical, AlphaScreen, human; normalized activity (activation), % at 26.1 µM; F-box/WD repeat-containing protein 7 (Homo sapiens), Q969H0; 650,000 compounds, 0.13% hits; AlphaScreen FBW7–phospho-cyclin E peptide binding, activator screen; AID 1259310, 2017; in the data active means normalized activity above about 1.9%;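 further: purified mutant Fbw7 with reduced substrate affinity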
# TEAD-YAP block = TEAD-YAP interaction inhibition, primary screen, TEAD-YAP interaction inhibitor project, luminescence, HEK-TIYL cells; TEAD-Gal4/YAP UAS-luciferase luminescence; inhibition, % at 9.12 µM; 640,000 compounds, 1.4% hits; AID 1259422, 2018; in the data active means inhibition above about 32%;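 further: 0% = median of test compound wells and 100% = reference inhibitor wells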
# MITF inh conf = MITF inhibitors, retest of hits, confirmation, biochemical, AlphaScreen, triplicate | shares compounds with MITF primary | AlphaScreen MITF homodimerization, biotin/His-MITF beads | inhibition, % at 2.6 µM | 4,700 compounds, 16% hits | AID 1259372, 2018;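 active means inhibition above a cutoff derived from the DMSO control wells, cut at about 28% in these data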;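 further: 0% = MITF dimer wells with DMSO only; inhibitors lower the bead chemiluminescence by keeping MITF from dimerizing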
# AlphaScreen DR = AlphaScreen optical interference compounds, dose response, counter-screen, biochemical, HTS; shares compounds with MITF primary; AlphaScreen optical interference counterscreen, cell-free; IC50, µM; 480 compounds, 6% hits; AID 1259373, 2018; call rule not given here
# AlphaScreen intf2 = AlphaScreen optical interference compounds, counter-screen for MITF inhibitor project, biochemical, triplicate; shares compounds with MITF primary; LysRS AlphaScreen counterscreen, signal interference; inhibition, % at 2.6 µM; AID 1259376, 2018; 4,700 compounds, 7.6% hits;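 active means inhibition above a cutoff derived from the DMSO control wells, cut at about 30% in these data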
# The depositor's hits bear a star; x = no result shown. Shown are actives, neighbours in structure and some others; about 3.4% of the full set was active somewhere.
SMILES,GPR151 ag,MITF primary,FBW7 activator,TEAD-YAP block,MITF inh conf,AlphaScreen intf2,others
CCOC(=O)c1c(NC(=O)CSc2nnc(C)s2)sc2c1CCC2,-0.7,54.4*,0.1,4.0,-6.9,19.9,
CC(=O)c1cc(C#N)c(SC2C=CCCC2)nc1C (stereo not given),0.3,6.7,0.0,-5.2,x,x,
Cc1nc(CCNC(=O)CC2C(=O)NCCN2Cc2ccccc2F)sc1C (stereo not given),-2.0,-3.8,-0.2,-0.8,x,x,
c1cn(-c2ccc(Nc3nc4ncnc(NCCN5CCOCC5)c4[nH]3)cc2)cn1,1.2,87.7*,-0.1,-6.3,5.8,19.6,
C=CCNCCOCCOc1ccc(C(C)C)c(C)c1,-1.4,51.9*,0.0,4.5,0.3,0.6,
Cc1ccc(NS(=O)(=O)c2cc(C(=O)O)cc(C)c2C)cc1,-0.6,-11.1,0.0,6.4,x,x,
O=C(Nc1ccc(O)cc1)c1cc(S(=O)(=O)N2CCCC2)ccc1Cl,0.7,70.5*,0.2,6.9,5.0,5.3,
CN=C1SC(CC(=O)Nc2cccc(C(=O)O)c2)C(=O)N1C (stereo not given),2.7,53.2*,-0.3,10.2,36.4*,8.8,AlphaScreen DR=>6.48
COc1ccc(CN2CCN(Cc3ccccc3[N+](=O)[O-])CC2)cc1OCc1ccccc1,1.2,82.4*,-0.1,-2.2,7.2,8.6,
O=[N+]([O-])c1ccc(CN2CCC(N3CCCCCC3)CC2)cc1,1.2,14.4,0.0,0.6,x,x,
COc1ccc([N+](=O)[O-])cc1Nc1cnn(C23CC4CC(CC(C4)C2)C3)c(=O)c1Cl,-0.6,50.8*,0.6,-6.0,4.8,12.7,
Fc1ccc(CN2CCN(CCCc3ccccc3)CC2)cc1,-1.3,58.6*,0.0,-4.0,5.0,-0.2,
O=S(=O)(NCCCN1CCOCC1)c1ccc(Cl)cc1,2.3,-16.4,0.1,-4.0,x,x,
COc1cc(-c2nnc(SC(C)C)o2)cc(OC)c1OC,1.3,4.5,-0.1,-5.4,x,x,
CC(O)(CNCCN1CCOCC1)COc1ccc(Cl)cc1 (stereo not given),0.8,54.5*,0.2,8.1,73.0*,0.4,AlphaScreen DR=>6.31
CC1CCCCN1C(=O)c1ccc(N2CC3CC(C2)c2cccc(=O)n2C3)c(NC(=O)Cc2c(F)cccc2Cl)c1 (stereo not given),-0.1,12.1,-0.1,0.4,x,x,
Cc1cc(N2CCN(C(=O)c3ccc(F)c(F)c3)CC2)c(F)cc1[N+](=O)[O-],-0.6,2.4,-0.1,-1.4,x,x,
CC(C)C[C@@H]1NC(=O)[C@H]2CN(C(=O)NC3CCCCC3)CCN2C1=O,-1.1,79.7*,-0.2,10.5,75.0*,-13.1,AlphaScreen DR=>6.48
CC(=O)CC(=O)Nc1ccnn1-c1ccccc1,-1.2,-16.7,-0.1,1.4,x,x,
CCN1CCN(CC(=O)c2ccc(OC(F)F)cc2)CC1,0.5,77.8*,0.2,-0.7,8.7,18.2,
O=C(CNCCN1CCOCC1)Nc1ccc(N2CCCC2)cc1,1.9,73.2*,-0.1,5.8,28.7*,59.6*,
Cc1ccc(Cn2c(CN3CCC(C)CC3)nc3c2c(=O)n(C)c(=O)n3C)cc1,1.9,-0.8,0.1,-7.4,x,x,
CN(C)CCCN(CCCN(C)C)Cc1cccc2ccccc12,0.6,55.4*,0.0,-10.3,-2.4,-2.8,
Cc1ccc(OCCN2CCN(CC(O)Cn3c4ccccc4c4ccccc43)CC2)cc1 (stereo not given),-0.5,74.1*,0.2,6.3,11.2,6.7,
CCOC(=O)C1=C(C)N=c2s/c(=C/c3cc(Br)c(Br)o3)c(=O)n2C1c1cccs1 (stereo not given),-1.2,3.0,-0.3,-10.4,x,x,
SMILES,GPR151 ag,MITF primary,FBW7 activator,TEAD-YAP block,MITF inh conf,AlphaScreen intf2,others
N#CC1=C(N)Sc2ccc(F)cc2C12C(=O)NC1=C2C(=O)c2ccccc21 (stereo not given),-0.6,-13.0,-0.1,0.2,x,x,
COC(=O)c1cc(Nc2ccc3c(c2)OCO3)c2cc(C)ccc2n1,-0.2,-10.8,-0.1,13.2,x,x,
CC1(C)CC(=O)C(C(C2=C(O)CC(C)(C)CC2=O)c2ccccc2O)C(=O)C1 (stereo not given),0.0,8.5,0.4,-4.2,x,x,
Fc1cccc(/C=N/Nc2ncnc3nc[nH]c23)c1,-7.1,8.8,-0.1,9.2,x,x,
Clc1ccc(OCC#CCn2ccnc2)cc1,2.2,58.3*,0.3,4.6,23.4,16.2,
O=C1CCCN1CCn1cnc2c(Nc3ccc4c(c3)OCO4)nc(N3CCN(c4ccccn4)CC3)nc21,-1.0,76.2*,0.1,19.4,3.7,9.6,
CC1(C)CCCC2=C1CC(C(=O)O)C(C(=O)N1CCCCC1)C2 (stereo not given),-0.3,84.7*,0.1,-1.0,3.4,12.2,
COC(=O)C1=C(C)N(c2cccc(OC)c2)C(=O)C1,0.9,-17.6,-0.1,2.5,x,x,
Cc1ccc(/C=N/NC(=O)CCN2CCN(C)CC2)cc1,-0.1,54.1*,-0.3,1.0,6.7,-0.1,
CCOc1ccc(NC(=O)CSc2nc3n[nH]c(C)c3c(=N)n2-c2ccc(OCC)cc2)cc1,-1.3,1.3,-0.2,29.9,x,x,
Cc1ccccc1CN1CCN(S(=O)(=O)c2ccc([N+](=O)[O-])cc2)CC1,-0.6,70.9*,-0.1,3.9,24.8,23.0,
CCCN1CCC(=NNC(=O)c2c[nH]c3ccccc23)CC1,0.3,5.1,0.0,-10.0,x,x,
COc1ccc(C(=O)CSc2ncn[nH]2)cc1C,-0.3,69.2*,-0.1,-15.3,7.1,15.3,
CC(C)OC(=O)c1sc2nc3c(cc2c1N)CCC3,2.0,2.5,0.3,-62.0,x,x,
CCN1CCN(CCOc2ccc(C(C)=O)cc2)CC1,0.1,78.0*,-0.1,0.1,1.0,16.1,
CCN1CCN(CCCCOc2ccc(C)cc2I)CC1,-1.3,53.0*,0.6,4.8,9.4,15.2,
COc1ccc(OC)c(NC(=O)c2cc3ccc(O)cc3oc2=Nc2ccc(C(=O)O)cc2)c1,0.4,55.4*,-0.4,6.1,79.1*,-15.3,AlphaScreen DR=>5.54
CCOC(=O)C1CCN(Cc2cccc(OC)c2OC)CC1,-0.1,-17.2,-0.1,0.5,x,x,
Cc1ccc(S(=O)(=O)N(C)CC(=O)NNC(=O)C(C)Oc2ccc(C#N)cc2)cc1 (stereo not given),0.2,0.9,-0.1,-1.7,x,x,
